Results: PubChem BioAssay AID488920 (Sanford-Burnham Center for Chemical Genomics, 2010)
Values without a mark were called inactive. The source made the active and inactive calls. Rule as the data show it: active = IC50 below about 3 µM; inactive = the rest.

Assay: luminescence signal interference by compounds, dose response, artefact control for SENP inhibitor project, biochemical (AID 488920)
Conditions: luminescence interference counterscreen, spectral interferers

Compound | IC50
CCCCn1c(NC(=O)c2ccccc2Cl)c(C#N)c2nc3ccccc3nc21 | > 5000 nM
COc1cc([N+](=O)[O-])ccc1N/C=C/C(=O)c1cccs1 | 458 nM (active)
C/C(=N\OC(=O)c1ccc(Br)cc1)c1ccccn1 | 548 nM (active)
Cc1ccnc(Nc2nc(-c3ccccc3)cs2)c1 | 824 nM (active)
O=C1/C(=C/c2ccc([N+](=O)[O-])cc2)CCc2ccccc21 | 884 nM (active)
COc1ccc(C(=O)c2nccc3cc(OC)c(OC)cc23)cc1OC | > 5000 nM
O=C1c2ccccc2-c2nnc(-c3ccc(F)cc3)cc21 | 1180 nM (active)
Cc1ccc(C(=O)NNc2cc(N3CCCC3)nc(N3CCCC3)n2)cc1 | > 5000 nM
CCN(CC)c1ccc(/C=N/NC(=O)c2ccoc2C)c(O)c1 | 2530 nM (active)
CCOc1ccc(/C=C2\CCc3ccccc3C2=O)cc1 | 782 nM (active)
O=c1oc2c(O)cccc2cc1-c1nc2ccccc2[nH]1 | 606 nM (active)
COc1cc(C(=O)c2nccc3cc(OC)c(OC)cc23)c([N+](=O)[O-])cc1OC | > 5000 nM
Oc1[nH]c2ccccc2c1N=Nc1ccc(F)cc1 | 888 nM (active)
CCC(C)n1c(NC(=O)c2ccccc2)c(C#N)c2nc3ccccc3nc21 (centres undefined) | > 5000 nM
O=C(O)c1ccc2cc(-c3ccccc3)[nH]c2c1 | 471 nM (active)
Cc1cc(C)nc(Nc2nc(-c3ccccc3)cs2)n1 | 865 nM (active)
Cc1ccc(/C=C/c2nc3ccccc3c(=O)[nH]2)cc1 | 403 nM (active)
Cc1ccc(NC2=C/C(=N/S(=O)(=O)c3cccs3)c3ccccc3C2=O)cc1 | > 5000 nM
O=c1[nH]c(Nc2ccccc2)cc2ccccc12 | > 5000 nM
CCn1c(O)c(N=Nc2ccc3ccccc3n2)c2ccccc21 | 2910 nM (active)
O=C(O)c1ccc(NC2=C/C(=N/S(=O)(=O)c3ccccc3)c3ccccc3C2=O)cc1 | > 5000 nM
Cn1c(-c2ccccc2)cc2onc(-c3ccccc3)c2c1=O | 607 nM (active)
Cc1nc(Nc2ccc(C(=O)O)cc2)sc1-c1ccccc1 | 325 nM (active)
Cc1ccc(S(=O)(=O)/N=C2\C=C(Nc3cccc(C(=O)O)c3)C(=O)c3ccccc32)c(C)c1 | > 5000 nM
